# Measured values published in the supplement of paper PMC4466236.
# Whole data set: some 33,000 sequences, median “E-score (dimensionless, -0.5 to 0.5)” near -0.058, cut for the highest 2% near 0.35. The list comes from a sample in which the highest values are over-represented; it also holds similar and randomly drawn sequences.
# Tested on: MvaT
# Test: PBM 8-mer E-score (mean of HK and ME arrays) (E-score (dimensionless, -0.5 to 0.5)); higher = stronger relative binding preference
# Procedure: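 Protein binding microarray: GST-tagged full-length MvaT (P. aeruginosa PAO1) bound to two universal double-stranded 60-mer arrays (ME and HK), each with a constant 25-mer primer and a variable 35-mer region covering all 8-mers. The 8-mer E-score (rank-based, range -0.5 to 0.5, >0.45 = specific binding) is the mean of the two arrays.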
row,Sequence,PBM 8-mer E-score
1,CTATATTC,0.204
2,GTTTACTA,0.147
3,GTAGGGCA,-0.179
4,AAAATTTA,0.311
5,CCCGGATA,-0.0749
6,TGATAAAA,0.258
7,AAATACTC,0.207
8,ATTATTCC,0.341
9,ATGCGGTA,-0.111
10,ACAATTTA,0.353
11,GACTTATC,0.0104
12,GTTAACTA,0.362
13,ATTTTATC,0.202
14,AATATGCA,0.264
15,CTCCCTAA,-0.204
16,GGTAATTA,0.286
17,AAAGTAAA,0.306
18,AGAATATA,0.378
19,TAGGAGGA,-0.23
20,TAATTACA,0.384
21,CGGGAAAG,-0.177
22,AGTGTGAA,0.204
23,AAAATAGA,0.173
24,CAATCGGA,-0.0769
25,AAATACTA,0.383

row,Sequence,PBM 8-mer E-score
1,AAAACATA,0.354
2,CAGAGCCC,-0.374
3,AAAAAATA,0.331
4,AATAATAC,0.419
5,AGAATAAG,0.252
6,CGAGTATA,0.195
7,CGAAATAC,0.0434
8,GGCAATAA,0.228
9,CATTACAA,0.166
10,CACTATAA,0.312
11,AAGTATTC,0.161
12,CCTATCTC,0.0122
13,CTATAGAA,0.103
14,ACTAATAC,0.247
15,CGCACCCC,-0.26
16,AAAAACAC,0.087
17,ACACTTGC,-0.00708
18,AGTCCGAG,-0.29
19,GAATTAGA,0.106
20,AATATAAC,0.42
21,ATAATAGC,0.362
22,GCTATTAC,0.121
23,CTGTGTGC,0.0347
24,CGCGTGAA,0.0803
25,AATAATTC,0.344

row,Sequence,PBM 8-mer E-score
1,AATATAGA,0.365
2,AATTACGT,0.263
3,ATACGGCG,-0.11
4,GCAATCCA,-0.0685
5,GAAGTTCA,0.16
6,AGATTAAA,0.178
7,AAAATTAT,0.355
8,TGTCCCAA,0.187
9,ATTATACG,0.274
10,CTATAAGA,0.188
11,GATTTAGA,0.0137
12,CCGAATAG,-0.0201
13,CGTTCAAG,-0.0745
14,AGAATATC,0.195
15,CGGTACCG,-0.0831
16,ACCTAAGA,-0.0551
17,ATAGTAAA,0.327
18,GCAATACA,0.0621
19,ATCTATAA,0.209
20,ATCTGGAC,-0.0431
21,ATTATTCA,0.328
22,GTATTAGA,0.267
23,AAAGTTCA,0.322
24,AGTAGATA,0.202
25,CATTAATG,0.34

row,Sequence,PBM 8-mer E-score
1,ACAAATAA,0.38
2,AATGGGGT,0.0941
3,CGTATACA,0.17
4,TGGATACA,-0.00533
5,CTGTCCAC,-0.113
6,AGCGCGAT,-0.196
7,CATTGTAC,0.151
8,ATACACTC,0.143
9,CATATTAC,0.294
10,GGTTATAA,0.344
11,AACTTTAA,0.385
12,GAGTTATC,0.0914
13,GTTATTCA,0.236
14,TAGGAAAA,0.015
15,TCTCATAA,0.0817
16,AGGTTAAA,0.0501
17,AATAAAAT,0.388
18,GACATATC,0.113
19,CAATGAGA,-0.0714
20,AGCGTTGA,-0.0483
21,GTATATAC,0.41
22,AGATATAA,0.373
23,ACTATAAC,0.334
24,CTATATTA,0.454
25,TCTCCTCA,-0.177

row,Sequence,PBM 8-mer E-score
1,CTTATTTC,0.291
2,GCTAATTA,0.352
3,ATAATATA,0.475
4,GAGAATTA,0.23
5,GCCTAATA,0.133
6,TCACGCAA,-0.124
7,AACTCGTC,0.0126
8,ATAATACG,0.354
9,TCTTTAAA,0.227
10,GATTATTA,0.391
11,ATTTATAC,0.383
12,CAGTTATC,0.131
13,CAAATAAC,0.341
14,CAGAAGGC,-0.229
15,GTAAGCGA,0.0773
16,ACTGGAAT,0.118
17,ATGAATAG,0.131
18,TATACAAA,0.392
19,CCCACACC,0.0355
20,CTAAATAC,0.232
21,CACTATAG,0.196
22,CTATTAGC,0.136
23,ACTATTTC,0.201
24,AACAATAT,0.362
25,CGAAAGTC,-0.0957

row,Sequence,PBM 8-mer E-score
1,CTCATTAA,0.196
2,AGTTAATA,0.406
3,TCCTTCCA,-0.27
4,AAGAATTA,0.295
5,GCGACTCC,-0.217
6,AATTAGTC,0.282
7,GGTATAGA,0.08
8,GCTTAACA,0.0832
9,TAATATGA,0.354
10,GAGGGATA,-0.0756
11,ATATAGCG,0.333
12,ATTATTTA,0.44
13,AATACAAC,0.316
14,ACTATAAA,0.316
15,TTAAATAA,0.445
16,CTCTAATA,0.364
17,AATACATT,0.374
18,CCGGATAC,-0.146
19,GCTAATGA,-0.138
20,GTAATTCA,0.191
21,CTGTTAAA,0.175
22,CCCTACAC,-0.212
23,GCCGACTA,-0.209
24,CCCTGTTA,-0.0586
25,ATTAATCC,0.332

row,Sequence,PBM 8-mer E-score
1,CAATTTAA,0.366
2,AAACTTAT,0.381
3,CGCGTCCC,-0.132
4,GTATAGAA,0.0668
5,AGGAAGAG,-0.188
6,TAATAGTA,0.362
7,GATTCTGC,-0.159
8,GAGCACGA,-0.273
9,TACATAAA,0.307
10,CCTGAATA,0.0626
11,CGATTAAA,0.218
12,ACGTTGAT,0.0529
13,ATTATTAG,0.411
14,GATAATCA,0.176
15,CAGAAAGA,0.0379
16,CTGAGCAA,-0.0891
17,GTTAAAAA,0.239
18,ACGTAATA,0.29
19,ACATGTAC,0.243
20,CTAATTTA,0.389
21,TATAAGAA,0.369
22,AAGAAATT,0.26
